These results are taken from ChEMBL document CHEMBL3988442, “University of Dundee, Small-Polar-MMV Screening Library” (2021).

For some of these results: Potency and affinity values are given separately.

In one assay the target is T1, Ubiquitin-activating enzyme e1, putative (Leishmania donovani (strain BPK282A1)) (UniProt E9BSI1).
T1 sequence (whole entry): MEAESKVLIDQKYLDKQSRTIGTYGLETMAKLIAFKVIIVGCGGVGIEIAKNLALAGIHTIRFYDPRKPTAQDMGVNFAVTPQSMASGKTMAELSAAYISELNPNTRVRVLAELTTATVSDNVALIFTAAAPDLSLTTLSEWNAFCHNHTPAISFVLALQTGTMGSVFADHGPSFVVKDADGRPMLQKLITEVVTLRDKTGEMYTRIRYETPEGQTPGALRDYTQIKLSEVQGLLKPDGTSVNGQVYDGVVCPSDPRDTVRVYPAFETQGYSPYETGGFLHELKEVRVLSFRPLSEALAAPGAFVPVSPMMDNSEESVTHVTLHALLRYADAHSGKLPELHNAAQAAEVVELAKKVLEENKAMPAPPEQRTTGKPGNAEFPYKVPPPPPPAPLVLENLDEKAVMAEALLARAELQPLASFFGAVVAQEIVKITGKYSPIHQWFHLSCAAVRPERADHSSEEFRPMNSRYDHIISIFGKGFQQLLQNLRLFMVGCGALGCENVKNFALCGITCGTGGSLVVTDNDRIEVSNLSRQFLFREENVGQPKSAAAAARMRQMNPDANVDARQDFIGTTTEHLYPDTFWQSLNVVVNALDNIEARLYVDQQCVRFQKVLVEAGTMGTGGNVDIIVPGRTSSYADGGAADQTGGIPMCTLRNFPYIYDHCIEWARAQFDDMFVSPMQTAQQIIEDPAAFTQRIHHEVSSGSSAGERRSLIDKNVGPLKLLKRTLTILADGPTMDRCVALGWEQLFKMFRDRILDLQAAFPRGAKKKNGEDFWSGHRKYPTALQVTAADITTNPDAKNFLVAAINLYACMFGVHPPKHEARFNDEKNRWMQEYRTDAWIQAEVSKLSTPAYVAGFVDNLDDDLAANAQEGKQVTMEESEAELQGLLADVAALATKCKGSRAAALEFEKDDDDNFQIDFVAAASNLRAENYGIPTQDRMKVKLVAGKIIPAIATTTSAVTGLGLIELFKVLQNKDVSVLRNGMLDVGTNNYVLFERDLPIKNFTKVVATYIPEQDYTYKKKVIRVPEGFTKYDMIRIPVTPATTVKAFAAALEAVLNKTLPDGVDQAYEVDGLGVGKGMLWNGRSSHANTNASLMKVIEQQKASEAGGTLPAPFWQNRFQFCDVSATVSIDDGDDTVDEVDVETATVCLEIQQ
Nature of the assay: Leishmania donovani Ubiquitin Activating Enzyme (LdE1). In kind it is functional. The arrangement: scale not given: direction of the effect not stated beside the values. To be noted: 30 µM.
In the case of `Cc1nnc(N2C[C@H](C(=O)NCC3CC3)[C@@H]3CCO[C@@H]3C2)s1`, the Percent Effect worked out at 0%.
Turning to `CCOc1nnc(CNC2CCCN(c3ccc(C)nn3)C2)s1` (stereo not drawn), the Percent Effect amounted to 13.5%.
On the same count and under the same terms, as for `CC(C)NC(=O)N1CCN(S(=O)(=O)C2CC2)CC2(CC(=O)N(C)C2)C1` (stereo not drawn), the figure is 10.4%.
Regarding `Cc1noc(CN2CCN(CC(C)O)CC2)n1` (stereo not drawn), the Percent Effect is 8.11%.

A further assay addresses AMP-activated protein kinase, AMPK (Homo sapiens) (UniProt P54646+O43741+P54619+Q9UGJ0+Q9Y478+Q13131+Q9UGI9). Nature of the assay: AMP-dependent Kinase enzyme assay. An in vitro enzyme assay that detects ADP turnover that is directly proportional to AMPK activity. This uses naive AMPK that is activated during the assay with MK-8722. In kind it is functional. More on the design: scale not given: direction of the effect not stated beside the values. The conditions noted are these: 30 µM.
Take `N#Cc1ccc(N2CCCN(C(=O)CC3CCCO3)CC2)cc1` (stereo not drawn): the Percent Effect was determined as 7.34%.
Same read-out and setting: as for `O=c1ccc(-c2cccs2)nn1CN1CCN(Cc2ccccc2)CC1`, the figure is 2.74%; as for `Cc1ccc(C(=O)NS(=O)(=O)c2cc(Cl)ccc2Cl)c(=O)[nH]1`, -4.48%; as for `Cc1nccn1C1CCCN(C(=O)c2cc(O)nc3ccccc23)C1` (stereo not drawn), -7.86%.
Still for that read-out and setting: as for `CCCc1n[nH]c(C2CN(C(=O)c3cc(F)ccc3OC)CCO2)n1` (stereo not drawn), the figure is -0.379%.
With `Cc1cnn(CC2CCCN2CCCc2nc3ccccc3o2)c1` (stereo not drawn), the Percent Effect is -13.1%.
Same read-out and setting: as for `CC(=O)N1CC(Cc2nccc3ccn(C)c23)C1`, the figure is 0.304%; as for `CC(c1ccc(Cl)cc1)N1CCN(CCNS(C)(=O)=O)CC1` (stereo not drawn), -2.79%; as for `CCn1ccnc1-c1nc2cc(S(=O)(=O)N3CCCC3)ccc2n1C`, 3.54%.
Still for that read-out and setting: as for `Cc1ccc(CNCc2ccc(-n3nc(C)cc3C)nc2)cc1`, the figure is 0.483%.
`CC(C)Oc1cccc(C(=O)C2CCCN(C(=O)c3ccccn3)C2)c1` (stereo not drawn): the Percent Effect is -1.81%.
As to `CCCS(=O)(=O)N1CCOCC2(CCN(c3ccccn3)C2)C1` (stereo not drawn), the Percent Effect is -1.28%.
Consider `CC(C)Oc1cccc(CNC(=O)NC(C)(C(=O)O)c2ccco2)c1` (stereo not drawn), for which the Percent Effect was -1.29%.
The same measure, in the same setting: as for `O=C(Nc1cccc(CN2CCOC2=O)c1)N1CCSCC1`, the figure is -15.6%.
Same read-out and setting: as for `Cc1cc(C)cc(NC(=O)CN2CCCC(n3cncn3)C2)c1` (stereo not drawn), the figure is 1.86%; as for `Cc1ncsc1CN1CC[C@H]2C(=O)N(c3ccccc3)CCO[C@H]2C1`, 7.3%; as for `CCc1nccn1C1CCCN(C(=O)c2ccc3c(c2)OCO3)C1` (stereo not drawn), 8.35%.
`CCN(CC)CC(=O)NCCc1csc(N2CCCC2)n1`: the Percent Effect is -4.85%.
In the case of `COc1cc(NC(=O)c2cc(C)sc2C)c(C(=O)N(C)C)cc1OC`, the Percent Effect is -2.17%.
Same read-out and setting: as for `O=C(Cn1ccc2sccc2c1=O)NCc1ccc2c(c1)OCO2`, the figure is 2.53%; as for `Cc1nc(CN2C(=O)COC3(CCN(Cc4ccco4)CC3)C2C)cs1` (stereo not drawn), 3.27%.
The same measure, in the same setting: as for `COc1cccc(S(=O)(=O)CCN2CCC3(CC2)OCCO3)c1`, the figure is -4.97%; as for `CNC(=O)NC(=O)CN1CCC(c2cccc(F)c2)C1` (stereo not drawn), 5.35%; as for `N#Cc1ccc(CNCC(C(=O)N2CCOCC2)c2ccccc2)cc1` (stereo not drawn), -4.88%.
Regarding `Cc1ccccc1CNc1nc(O)cc(C2CC(=O)N(C)C2)n1` (stereo not drawn), the Percent Effect came to 3.36%.
For the compound `COc1cccn(CC(=O)N(C)Cc2ccoc2)c1=O`, the Percent Effect was -5.18%.
The same measure, in the same setting: as for `CC(NCc1ccc(F)cc1)c1ccc(OCC(=O)NC2CC2)cc1` (stereo not drawn), the figure is 9.48%.
On the same count and under the same terms, as for `COc1c(C)cnc(CN2CCCCC2Cn2nc(C)nc2C)c1C` (stereo not drawn), the figure is -1.73%.
For the compound `O=C1NCCN1C1CCN(Cc2nc(-c3ccoc3)no2)CC1`, the Percent Effect was determined as 2.43%.
Consider `Cc1cnc(N2CCCC3(CCN(Cc4csc(C)n4)C3=O)C2)nc1` (stereo not drawn), for which the Percent Effect amounted to 2.83%.
Take `CCS(=O)(=O)N(C)c1ccc(C(=O)N2CCCC(C)C2)cc1` (stereo not drawn): the Percent Effect was -4.69%.
For the compound `CC(=O)Nc1nc(C(=O)N2CCCC2c2noc(C)n2)cs1` (stereo not drawn), the Percent Effect was 10.4%.
On the same count and under the same terms, as for `Cc1cccc(NC(=O)N2CCCn3cnc(CN4CCCC4)c3C2)c1`, the figure is -3.2%; as for `Cc1cc(C(F)(F)F)nn1CC(C)C(=O)Nc1ccncc1` (stereo not drawn), -0.198%; as for `CNC(=O)c1ccc(OC2CCN(S(C)(=O)=O)CC2)c(Cl)c1`, -2.06%.
Regarding `Cc1nnc(N2C[C@H](C(=O)NCC3CC3)[C@@H]3CCO[C@@H]3C2)s1`, the Percent Effect stood at 3.72%.
Same read-out and setting: as for `CCOc1nnc(CNC2CCCN(c3ccc(C)nn3)C2)s1` (stereo not drawn), the figure is -13.2%.
Still for that read-out and setting: as for `CC(C)NC(=O)N1CCN(S(=O)(=O)C2CC2)CC2(CC(=O)N(C)C2)C1` (stereo not drawn), the figure is 5.32%; as for `Cc1noc(CN2CCN(CC(C)O)CC2)n1` (stereo not drawn), -4.38%.
